Outcome and AC50 data for 25 molecules are collected here from PubChem BioAssay (EPA / NIEHS).

Structures are written as SMILES. Several values for one entry are separate records, joined by “and”; a condition that tells them apart may be missing. Identical values can stand only once. Results filed as inconclusive are left out. Activity calls are given as the source filed them. The calls were made as follows: active = hit-call score of the fitted dose curve at least 0.9, where 1 is the maximum; inconclusive = response in the unintended direction; inactive = score below 0.9.

In assay [1] the target is human CYP19A1, CYP19A1 (gene 1588) (UniProt P11511). The assay is described as follows: NVS_ADME_hCYP19A1: NovaScreen (NVS) CYP450-related Enzyme Activity (ADME) Assay for human CYP19A1 (AID 2283098). Put shortly:
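Biochem, cell-free; recombinant enzyme + specific substrate; fluorescence intensity at 0.5 h post-dose; 10 uM duplicate primary, conc. series for actives; acetonitrile = negative control/baseline; positive and negative controls on every plate.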

Assay [2] addresses human CYP2C9, CYP2C9 (gene 1559) (UniProt P11712). The assay is described as follows: NVS_ADME_hCYP2C9: NovaScreen (NVS) CYP450-related Enzyme Activity (ADME) Assay for human CYP2C9 (AID 2283108). Put shortly: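 Fluorescence readout of CYP2C9 activity (SF9-expressed human enzyme) at 0.75 h. The primary screen used 10 uM in duplicate, with concentration-response follow-up for actives; acetonitrile was the negative control.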

The target of assay [3] is Cytochrome P450 3A4 (Homo sapiens) (UniProt P08684). Kind of assay: NVS_ADME_hCYP3A4: NovaScreen (NVS) CYP450-related Enzyme Activity (ADME) Assay for human CYP3A4 (AID 2283110). Summed up: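 Compounds were first screened in duplicate at 10 uM against recombinant CYP3A4 produced in insect cells, then actives were run in concentration series. Enzyme activity was measured by fluorescence after 0.33 hour, with acetonitrile as baseline.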

The target in assay [4] is human Caspase 5 (CASP5), CASP5 (gene 838) (UniProt P51878). Kind of assay: NVS_ENZ_hCASP5: NovaScreen (NVS) Enzymatic Assay for human Caspase 5 (CASP5) (AID 2283137). Summed up:
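Recombinant E. coli-expressed human caspase 5 in a cell-free enzyme assay; fluorescence intensity read 2 hours after chemical dosing. Single-concentration duplicate screen at 25 uM, then concentration-response up to 50 uM for hits; DMSO negative control.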

Assay [5] concerns the target human Beta-secretase (BACE), BACE1 (gene 23621) (UniProt P56817). Kind of assay: NVS_ENZ_hBACE: NovaScreen (NVS) Enzymatic Assay for human Beta-secretase (BACE) (AID 2283140).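 Also: hits are inhibitors that reduce fluorescent substrate signal versus DMSO.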 Put shortly:
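Cell-free fluorescence-intensity assay of recombinant BACE1 expressed in SF9 cells, read 1 hour after dosing. Loss of signal indicates reduced protease activity, fitted relative to DMSO negative control. Primary screen at 25 uM in duplicate; actives followed in concentration series.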

Assay [6] addresses human Caspase 4 (CASP4), CASP4 (gene 837) (UniProt P49662). Kind of assay: NVS_ENZ_hCASP4: NovaScreen (NVS) Enzymatic Assay for human Caspase 4 (CASP4) (AID 2283143). Put shortly:
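The cell-free assay used E. coli-expressed enzyme with a fluorogenic substrate, read 2 h after dosing. Signal loss was scored versus DMSO. Screening was in duplicate at 25 uM, then singleton concentration-response up to 50 uM.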

The target in assay [7] is human CYP2D6, CYP2D6 (gene 1565) (UniProt P10635). Kind of assay: NVS_ADME_hCYP2D6: NovaScreen (NVS) CYP450-related Enzyme Activity (ADME) Assay for human CYP2D6 (AID 2283107). Put shortly: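 Cell-free assay using recombinant enzyme expressed in insect cells, with fluorescence-intensity readout of enzyme activity 1 hour after chemical dosing. Loss of signal versus acetonitrile negative control indicates inhibition. Primary screen ran in duplicate at 10 uM; actives were retested in concentration series.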

In assay [8] the target is rat CYP2A2, Cyp2a2 (gene 24895) (UniProt P15149). The assay is described as follows: NVS_ADME_rCYP2A2: NovaScreen (NVS) CYP450-related Enzyme Activity (ADME) Assay for rat CYP2A2 (AID 2283116). Summed up: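 Cell-free recombinant rat CYP2A2 activity with fluorogenic substrate, fluorescence read 0.2 h after dosing. Chemicals screened at 10 uM in duplicate, hits then run in concentration-response up to 20 uM; signal loss versus acetonitrile baseline.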

Assay [9] deals with rat CYP3A1, gene 25642. The assay is described as follows: NVS_ADME_rCYP3A1: NovaScreen (NVS) CYP450-related Enzyme Activity (ADME) Assay for rat CYP3A1 (AID 2283126). Put shortly:
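Cell-free recombinant CYP assay with fluorescent substrate, read 0.5 h after dosing. Screened at 10 uM in duplicate, hits at up to 20 uM in concentration-response; loss of signal versus acetonitrile baseline.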

The target in assay [10] is rat CYP3A2, Cyp3a2 (gene 266682) (UniProt P05183). The assay is described as follows: NVS_ADME_rCYP3A2: NovaScreen (NVS) CYP450-related Enzyme Activity (ADME) Assay for rat CYP3A2 (AID 2283128). Summed up:
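Cell-free rat CYP3A2 enzyme assay with fluorescent substrate, read 0.5 h after dosing. Primary duplicate screen at 10 uM; actives run in concentration-response up to 20 uM, relative to acetonitrile baseline.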

Assay [11] concerns the target Caspase-3 (Homo sapiens) (UniProt P42574). The assay is described as follows: NVS_ENZ_hCASP3: NovaScreen (NVS) Enzymatic Assay for human Caspase 3 (CASP3) (AID 2283139). Summed up: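 Recombinant human caspase-3 from E. coli with a fluorogenic substrate, read by fluorescence 1 h after dosing. Primary screen in duplicate at 25 uM. Actives (for example ≥30% inhibition) rerun as concentration-response up to 50 uM.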

The target of assay [12] is human Acid Phosphatase 1 (ACP1), ACP1 (gene 52) (UniProt P24666). Kind of assay: NVS_ENZ_hACP1: NovaScreen (NVS) Enzymatic Assay for human Acid Phosphatase 1 (ACP1) (AID 2283136). Put shortly:
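Recombinant enzyme expressed in Sf9 cells, tested cell-free; activity read by fluorescence with electrophoretic mobility shift separation of substrate and product, 1.5 h after dosing. Primary screen in duplicate at 25 uM, actives then run in concentration series; loss of signal versus DMSO.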

In assay [13] the target is human AKT serine/threonine Kinase 1 (AKT1), AKT1 (gene 207) (UniProt P31749). Kind of assay: NVS_ENZ_hAKT1: NovaScreen (NVS) Enzymatic Assay for human AKT serine/threonine Kinase 1 (AKT1) (AID 2283138). Summed up:
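Cell-free recombinant enzyme with substrate; activity read by fluorescence intensity after electrophoretic mobility shift separating substrate from product, 1 h after dosing. Single-concentration duplicates at 25 uM, then singleton concentration-response up to 50 uM; loss of signal versus DMSO.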

The target in assay [14] is human AKT serine/threonine Kinase 2 (AKT2), AKT2 (gene 208) (UniProt P31751). The assay is described as follows: NVS_ENZ_hAKT2: NovaScreen (NVS) Enzymatic Assay for human AKT serine/threonine Kinase 2 (AKT2) (AID 2283141). Summed up:
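Cell-free fluorescence/electrophoretic mobility shift readout of recombinant human AKT2 activity, 1 h after chemical dosing. Duplicate primary screen at 25 uM, then singleton concentration-response up to 50 uM; loss of signal versus DMSO baseline.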

Sequence of human Beta-secretase (BACE), BACE1 (gene 23621) (P56817 whole entry, looked up): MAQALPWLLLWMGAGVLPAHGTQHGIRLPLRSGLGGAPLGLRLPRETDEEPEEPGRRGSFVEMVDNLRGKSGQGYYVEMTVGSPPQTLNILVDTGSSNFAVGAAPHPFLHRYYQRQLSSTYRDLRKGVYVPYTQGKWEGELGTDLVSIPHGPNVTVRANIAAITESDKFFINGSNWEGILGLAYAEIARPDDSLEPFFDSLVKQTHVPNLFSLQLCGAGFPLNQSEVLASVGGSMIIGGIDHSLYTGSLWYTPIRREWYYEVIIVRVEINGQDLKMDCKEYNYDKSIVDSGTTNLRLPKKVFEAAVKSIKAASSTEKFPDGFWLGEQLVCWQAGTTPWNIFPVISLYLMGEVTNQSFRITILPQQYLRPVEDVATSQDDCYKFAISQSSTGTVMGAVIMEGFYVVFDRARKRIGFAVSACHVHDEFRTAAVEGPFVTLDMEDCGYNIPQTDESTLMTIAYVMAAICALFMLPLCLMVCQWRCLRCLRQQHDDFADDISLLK
Sequence of human CYP2D6, CYP2D6 (gene 1565) (P10635 whole entry, looked up): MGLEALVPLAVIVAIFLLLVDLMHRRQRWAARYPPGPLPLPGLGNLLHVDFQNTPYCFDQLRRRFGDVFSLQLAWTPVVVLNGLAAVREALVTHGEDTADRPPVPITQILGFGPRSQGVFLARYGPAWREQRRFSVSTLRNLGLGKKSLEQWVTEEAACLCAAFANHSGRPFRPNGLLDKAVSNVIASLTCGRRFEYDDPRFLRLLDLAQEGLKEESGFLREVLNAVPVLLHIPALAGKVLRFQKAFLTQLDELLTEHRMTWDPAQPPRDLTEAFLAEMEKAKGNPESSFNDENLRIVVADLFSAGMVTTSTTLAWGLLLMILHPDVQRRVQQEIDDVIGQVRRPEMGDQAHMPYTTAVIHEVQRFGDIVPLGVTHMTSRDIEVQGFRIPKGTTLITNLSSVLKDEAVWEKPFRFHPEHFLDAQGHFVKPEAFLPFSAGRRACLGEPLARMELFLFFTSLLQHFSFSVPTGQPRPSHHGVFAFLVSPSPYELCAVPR
Sequence of Caspase-3 (Homo sapiens) (P42574 whole entry, looked up): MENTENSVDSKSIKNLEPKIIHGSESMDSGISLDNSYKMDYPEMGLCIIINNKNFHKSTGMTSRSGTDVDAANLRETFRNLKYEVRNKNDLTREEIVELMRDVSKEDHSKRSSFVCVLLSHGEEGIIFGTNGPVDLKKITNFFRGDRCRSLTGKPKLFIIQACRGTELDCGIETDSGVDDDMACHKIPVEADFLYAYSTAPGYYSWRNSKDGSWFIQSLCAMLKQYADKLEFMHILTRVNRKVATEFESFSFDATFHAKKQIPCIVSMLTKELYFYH
Sequence of human Caspase 5 (CASP5), CASP5 (gene 838) (P51878 whole entry, looked up): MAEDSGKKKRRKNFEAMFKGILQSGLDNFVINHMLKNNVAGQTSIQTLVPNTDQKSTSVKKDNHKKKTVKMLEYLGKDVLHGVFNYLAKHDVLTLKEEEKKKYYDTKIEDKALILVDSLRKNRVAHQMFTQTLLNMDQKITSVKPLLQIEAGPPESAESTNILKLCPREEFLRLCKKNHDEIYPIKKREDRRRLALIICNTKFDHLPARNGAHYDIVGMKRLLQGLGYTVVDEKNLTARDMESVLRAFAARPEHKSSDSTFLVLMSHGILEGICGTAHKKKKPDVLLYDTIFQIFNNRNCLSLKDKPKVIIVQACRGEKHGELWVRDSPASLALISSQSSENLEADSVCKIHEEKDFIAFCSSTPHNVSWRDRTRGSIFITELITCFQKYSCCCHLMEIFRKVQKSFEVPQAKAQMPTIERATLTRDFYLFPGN
Sequence of human AKT serine/threonine Kinase 1 (AKT1), AKT1 (gene 207) (P31749 whole entry, looked up): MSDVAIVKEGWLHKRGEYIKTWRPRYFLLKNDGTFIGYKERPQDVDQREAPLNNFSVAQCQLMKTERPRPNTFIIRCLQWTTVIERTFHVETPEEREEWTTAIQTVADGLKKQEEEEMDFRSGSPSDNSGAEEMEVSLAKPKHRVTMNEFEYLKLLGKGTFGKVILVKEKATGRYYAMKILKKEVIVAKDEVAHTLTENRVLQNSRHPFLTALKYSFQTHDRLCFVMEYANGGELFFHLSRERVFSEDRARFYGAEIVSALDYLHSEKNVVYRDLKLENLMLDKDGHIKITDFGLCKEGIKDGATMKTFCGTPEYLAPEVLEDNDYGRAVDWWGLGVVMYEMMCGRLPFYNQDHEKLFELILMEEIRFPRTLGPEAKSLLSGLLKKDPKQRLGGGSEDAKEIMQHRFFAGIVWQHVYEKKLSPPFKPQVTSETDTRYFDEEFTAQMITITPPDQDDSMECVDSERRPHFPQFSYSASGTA
Sequence of human CYP2C9, CYP2C9 (gene 1559) (P11712 whole entry, looked up): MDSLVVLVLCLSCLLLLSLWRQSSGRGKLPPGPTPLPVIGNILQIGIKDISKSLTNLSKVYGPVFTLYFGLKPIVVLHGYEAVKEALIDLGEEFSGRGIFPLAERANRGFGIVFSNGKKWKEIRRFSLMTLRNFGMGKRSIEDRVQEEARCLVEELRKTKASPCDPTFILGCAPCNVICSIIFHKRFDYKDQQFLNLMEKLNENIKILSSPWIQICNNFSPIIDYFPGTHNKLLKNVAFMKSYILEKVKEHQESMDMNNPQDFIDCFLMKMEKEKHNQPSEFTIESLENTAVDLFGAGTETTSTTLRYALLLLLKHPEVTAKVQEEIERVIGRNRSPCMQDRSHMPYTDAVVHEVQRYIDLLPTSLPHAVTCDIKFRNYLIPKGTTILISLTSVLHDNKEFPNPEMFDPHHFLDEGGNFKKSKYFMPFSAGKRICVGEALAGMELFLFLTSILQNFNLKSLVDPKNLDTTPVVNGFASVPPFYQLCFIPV
Sequence of human Caspase 4 (CASP4), CASP4 (gene 837) (P49662 whole entry, looked up): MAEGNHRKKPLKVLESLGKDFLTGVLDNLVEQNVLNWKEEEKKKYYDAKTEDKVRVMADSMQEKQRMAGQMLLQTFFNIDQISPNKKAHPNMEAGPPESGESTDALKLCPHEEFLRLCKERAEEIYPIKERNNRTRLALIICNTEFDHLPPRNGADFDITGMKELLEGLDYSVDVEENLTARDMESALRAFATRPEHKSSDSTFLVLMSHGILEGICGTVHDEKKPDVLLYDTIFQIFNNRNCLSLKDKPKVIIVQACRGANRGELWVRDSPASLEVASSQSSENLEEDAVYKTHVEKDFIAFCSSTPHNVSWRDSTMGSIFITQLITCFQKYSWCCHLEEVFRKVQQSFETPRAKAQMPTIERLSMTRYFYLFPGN
Sequence of rat CYP2A2, Cyp2a2 (gene 24895) (P15149 whole entry, looked up): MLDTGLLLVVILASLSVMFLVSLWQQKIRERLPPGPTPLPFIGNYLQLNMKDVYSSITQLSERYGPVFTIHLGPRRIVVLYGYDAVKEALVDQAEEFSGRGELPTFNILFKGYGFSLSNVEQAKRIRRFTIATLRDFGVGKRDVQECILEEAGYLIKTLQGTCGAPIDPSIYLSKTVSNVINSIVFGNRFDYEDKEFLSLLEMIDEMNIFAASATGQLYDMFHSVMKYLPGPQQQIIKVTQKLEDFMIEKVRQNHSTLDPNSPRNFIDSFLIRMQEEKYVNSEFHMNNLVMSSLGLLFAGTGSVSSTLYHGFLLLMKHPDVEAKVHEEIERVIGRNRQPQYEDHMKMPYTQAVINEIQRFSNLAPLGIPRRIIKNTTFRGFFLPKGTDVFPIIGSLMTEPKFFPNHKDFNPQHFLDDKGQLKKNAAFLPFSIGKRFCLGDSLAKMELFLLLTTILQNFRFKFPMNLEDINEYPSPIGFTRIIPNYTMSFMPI
Sequence of Cytochrome P450 3A4 (Homo sapiens) (P08684 whole entry, looked up): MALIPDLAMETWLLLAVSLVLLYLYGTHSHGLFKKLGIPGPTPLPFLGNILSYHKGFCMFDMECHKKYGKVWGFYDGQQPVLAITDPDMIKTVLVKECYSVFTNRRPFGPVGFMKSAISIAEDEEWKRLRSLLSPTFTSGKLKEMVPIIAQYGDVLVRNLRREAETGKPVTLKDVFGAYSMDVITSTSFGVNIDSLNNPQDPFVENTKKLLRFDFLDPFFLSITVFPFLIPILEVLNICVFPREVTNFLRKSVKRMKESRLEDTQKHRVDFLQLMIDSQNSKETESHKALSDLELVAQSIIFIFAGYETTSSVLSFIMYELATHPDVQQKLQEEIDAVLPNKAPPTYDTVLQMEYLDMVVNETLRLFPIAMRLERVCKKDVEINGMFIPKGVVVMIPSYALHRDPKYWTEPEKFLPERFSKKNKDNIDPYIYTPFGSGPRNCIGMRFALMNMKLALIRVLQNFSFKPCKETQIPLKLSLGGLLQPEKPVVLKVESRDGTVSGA
Sequence of human AKT serine/threonine Kinase 2 (AKT2), AKT2 (gene 208) (P31751 whole entry, looked up): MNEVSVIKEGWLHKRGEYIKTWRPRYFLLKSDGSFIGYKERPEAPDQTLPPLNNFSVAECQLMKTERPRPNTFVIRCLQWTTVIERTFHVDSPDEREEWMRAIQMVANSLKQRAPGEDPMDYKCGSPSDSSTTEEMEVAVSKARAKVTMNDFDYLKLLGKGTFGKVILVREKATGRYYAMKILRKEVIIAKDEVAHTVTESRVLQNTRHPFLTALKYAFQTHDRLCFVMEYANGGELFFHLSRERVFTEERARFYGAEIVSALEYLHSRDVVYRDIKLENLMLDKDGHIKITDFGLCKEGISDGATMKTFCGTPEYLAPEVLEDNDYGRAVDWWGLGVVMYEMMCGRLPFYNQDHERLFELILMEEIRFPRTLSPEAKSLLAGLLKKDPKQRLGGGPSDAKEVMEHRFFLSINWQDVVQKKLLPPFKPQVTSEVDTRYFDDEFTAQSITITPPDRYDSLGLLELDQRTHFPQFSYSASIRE
Sequence of human Acid Phosphatase 1 (ACP1), ACP1 (gene 52) (P24666 whole entry, looked up): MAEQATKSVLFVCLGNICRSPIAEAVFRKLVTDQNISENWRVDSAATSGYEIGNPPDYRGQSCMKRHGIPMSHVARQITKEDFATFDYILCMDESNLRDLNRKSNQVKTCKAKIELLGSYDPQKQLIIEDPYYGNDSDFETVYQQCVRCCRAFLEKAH

With `C/C=C/C=C/C(=O)O`, in assay [1], the molecule was called inactive.

On to `CCc1cc(C2=C(C(=O)O)N(c3ccccc3C(F)(F)F)S(=O)(=O)c3ccccc32)cc2c1OCO2`, for which the call in [2], in assay [4] and in [6] was inactive. Further, the AC50 (commonly the concentration at which the activity in the assay is half-maximal) in assay [3] was 4.98 µM (active); in assay [5], 6.05 µM (active).

For `CC(C)COC(=O)CCCCC(=O)OCC(C)C`, the AC50 in assay [5] is 36.1 µM (active).

For `O=Cc1ccccc1C=O`, the molecule was called inactive in assay [4].

As to `Cc1ccc(-c2cc(C(F)(F)F)nn2-c2ccc(S(N)(=O)=O)cc2)cc1`, the AC50 in [2] was 6 µM (active). Besides, the molecule was called inactive in assay [6].

As for `O=C(NS(=O)(=O)/C=C/c1cccs1)c1ccc(F)cc1Br`, in [2], the concentration at half-maximal activity (AC50) was 4.11 µM (active).

As for `CCCCCCCCCC[N+](C)(C)[O-]`, the AC50 in assay [7] was 2.69 µM (active).

Regarding `CC(=O)O[C@]1(C(C)=O)CC[C@H]2[C@@H]3C=C(Cl)C4=CC(=O)[C@@H]5C[C@@H]5[C@]4(C)[C@H]3CC[C@@]21C`, the AC50 in assay [8] was 832 nM (active) and 2.03 µM (active) and 1.28 µM (active); in assay [9], 1.2 µM (active); in [10], 1.42 µM (active).

`O=C(O)c1[nH]n(-c2ccc(S(=O)(=O)O)cc2)c(=O)c1N=Nc1ccc(S(=O)(=O)O)cc1`: the molecule was called inactive in assay [6].

With `CC(C)(C)c1ccccc1`, the call in [5] was inactive.

With `CCCCCCCC(=O)OC`, the molecule was classed as inactive in [11].

For `COc1ccc(OC(F)(F)F)cc1CN[C@H]1CCCN[C@H]1c1ccccc1`, the result in assay [12] and in assay [13] was inactive.

As for `CN(C)C(=O)NC1(c2ccccc2)CCN(CC[C@@]2(c3ccc(F)c(F)c3)CN(C(=O)c3ccccc3)CCO2)CC1`, the AC50 in [3] is 5.63 µM (active). The outcome in [13] and in assay [11] was inactive.

On to `CC(C)OC(=O)C(C)(C)Oc1ccc(C(=O)c2ccc(Cl)cc2)cc1`, for which, in assay [2], the result was inactive.

For `O=C1c2c(O)cccc2Cc2cccc(O)c21`, the AC50 was 0.235 µM (active) in assay [4]; 13.1 µM (active) in assay [11]; 1.22 µM (active) in [5]; 16 µM (active) in [14]; 4.5 µM (active) in assay [6]. The molecule was called inactive in assay [13].

Consider `Cn1cnc2c1c(=O)[nH]c(=O)n2C`, for which, in [4], the molecule was classed as inactive.

For the molecule `CCCCCCCCCCCCCCOS(=O)(=O)O`, the concentration at half-maximal activity (AC50) in assay [4] is 2.27 µM (active); in assay [13], 14.2 µM (active); in assay [5], 1.77 µM (active); in assay [14], 13.3 µM (active).

For `CCCC(=O)O`, the molecule was called inactive in [13].

For the molecule `Cc1c(C)c2c(c(C)c1O)CCC(C)(COc1ccc(CC3SC(=O)NC3=O)cc1)O2` (stereo unspecified), the result in [2] was inactive.

In the case of `NC(=Nc1ccccc1)Nc1ccccc1`, the AC50 in assay [7] was 0.984 µM (active).

On to `CSc1ccc(Oc2ccc(S(N)(=O)=O)cc2CN(C)C)cc1C`, for which the AC50 in assay [7] was 4.8 µM (active); in assay [2] it was 4.84 µM (active).

For the molecule `CCCCC(CC)COP(=O)(OCC(CC)CCCC)OCC(CC)CCCC` (stereo unspecified), the molecule was called inactive in [2].

Turning to `CCCCCCC(CCCCCCCCCCC(=O)OCC(COC(C)=O)OC(C)=O)OC(C)=O` (stereo unspecified), the results for the AC50 in assay [2] and in assay [4] were 1.41 µM (active) and 13.7 µM (active), respectively.

In the case of `CCCCc1nc2cccnc2n1Cc1ccc(-c2ccccc2-c2nnn[nH]2)cc1`, the AC50 in assay [2] is 2.96 µM (active).

Turning to `O=C1CCCCC1`, the molecule was called inactive in assay [4] and in assay [11].
